Bioassay records as filed in PubChem BioAssay.
HCMV antiviral: inhibitors of human cytomegalovirus; activity change, negative = inhibition, % at 57.5 µM; HFF cells, HCMV-luciferase reporter, 72 h; hits give low values; actives 4.5% (n = 410,000); in the data active = activity change below about -60%; inconclusive = no clear call, values can overlap the other calls; inactive = above about -39%
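Cell-based, HFFs, 1000 cells/well, 16 h 37C; cpds in DMSO + HCMV-luc, MOI 1 PFU/cell; 72 h 37C; OneGlo luminescence after 5 min RT; norm. to buffer vs Salinomycin 10uM.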
Pf growth 48h: inhibits P. falciparum growth in the first generation, 48 h; P. falciparum luciferase growth in erythrocytes, 48 h; Potency, µM (doses to about 28.7 µM), inactives show at the top dose activity change, negative = inhibition, actives largely listed as inhibitors; actives 5.9% (n = 310,000); AID 504832; also: potency is read from the fitted curve at half-maximal effect
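Cell-based growth assay: transgenic P. falciparum expressing firefly luciferase, cultured in red cells within RPMI 1640 containing 0.5% w/v Albumax, 24 mM bicarbonate and gentamycin. A drop in luciferase activity indicates inhibition.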
HCV inhibitor: HCV inhibition. Huh7.5.1 HCVcc-Cre infection, luciferase reporter, 44 h. Potency, µM (series often up to 41.8 µM), for inactives: at the highest dose activity change, negative = inhibition, usual class: inhibitors. actives 3.4% (n = 340,000); also: potency is read from the fitted curve at half-maximal effect
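Compounds are dispensed onto cells plated 4 h earlier at 1,000 per well, with HCVcc-Cre virus (about 0.5 moi) added next. Following 44 h of culture, luminescent signal is measured for 15 sec after 15 min with substrate at room temperature.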
Pf growth 96h: P. falciparum growth inhibition at 96 hours; P. falciparum luciferase reporter growth, 96 h; actives 6.9% (n = 320,000); AID 504834; Potency, µM (titrated, usually from 28.7 µM), for the others: at the highest dose activity change, negative = inhibition, actives largely listed as inhibitors; also: potency is read from the fitted curve at half-maximal effect
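Two parasite generations (96 h, 37 C, 5% CO2) of compound exposure in infected erythrocytes (0.05% parasitemia, 2% hematocrit). Luciferase-reporter P. falciparum; decreased luminescence indicates inhibited growth, aimed at apicoplast-acting delayed death.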
Numbers without * were called inactive; u = inconclusive; x = no result shown; [ ] = remark or other dose. Hits are enriched below; roughly 13% of the tested compounds scored in any of these assays. Unless noted, calls follow the shape of the dose curve; as a rule, active = well fitted inhibition curve with a large enough effect; inconclusive = small, poorly fitted or top-dose-only effect, or another doubt; inactive = no such curve, though single readings can be large or run the other way. % is scaled to controls: 0 for no effect and ±100 for the full control effect.

SMILES	HCMV antiviral	Pf growth 48h	HCV inhibitor	Pf growth 96h
O=C(NCCCC(NC(=O)OCc1ccccc1)C(=O)O)OCc1ccccc1 (configuration not stated)	7.8	3.8%	6.5%	6.57µM*
CC(C)(C)OC(=O)N[C@@H](CCCCNC(=O)OCc1ccccc1)c1nnc([C@H](CCCCNC(=O)OCc2ccccc2)NC(=O)OC(C)(C)C)o1	x	u	-29.0%	2.62µM*
CCCOc1ccc(C(=O)CCN2CCCCC2)cc1	-26.9	13.1%	-9.5%	x
COC(=O)c1ccc(OCC(O)Cn2nnc3ccccc32)cc1 (configuration not stated)	74.4	59.3%	u	u
Fc1cccc(NCc2cccn2-c2nnc(N3CCOCC3)s2)c1	20.5	x	x	x
CCN(CC)c1ccc(C(=O)NNC(=O)CCl)cc1	-34.8	6.57µM*	u	u
COc1ccc(CCN2C(=O)c3ccccc3NC2c2cc(Cl)c(O)c(OC)c2)cc1 (configuration not stated)	-19.7	u	-13.0%	5.22µM*
CN(C)/C=C(\C#N)c1nc2ccccc2[nH]1	35.7	33.5%	0.5%	u
COc1cc([C@@H]2c3cc4c(cc3[C@@H](O)[C@@H](CO)[C@@H]2CO)OCO4)cc(OC)c1O[Si](C)(C)C(C)(C)C	x	9.28µM*	x	u
CCc1nnc(SCC(=O)N(C)c2ccccc2)c2cc3sccc3n12	-66.7*	x	x	x
CCN1C(=O)C2C(c3ccc(O)c(OC)c3)NC(C)(C(=O)OC)C2C1=O (configuration not stated)	4.0	21.2%	-5.2%	56.5%
Cc1ccc(C)c(-n2c3nc(=O)[nH]c(=O)c-3cc3c(C)nn(-c4ccccc4)c32)c1	0.8	x	x	x
CC(C)(C)C(=O)Cn1ncc(N2CCOCC2)c(Br)c1=O	-7.0	16.5%	8.3%	0.3%
CCOC(=O)c1c(NC(=S)Nc2ccc(Cl)cc2)sc2c1CCN(C)C2	19.2	u	u	u
COc1ccccc1-c1c(C)nn2c(C(F)(F)F)cc(-c3ccccc3)nc12	-9.8	x	x	x
OC(COCc1ccc(Cl)cc1)CN1CCN(CC(O)COCc2ccc(Cl)cc2)CC1 (configuration not stated)	u	u	11.2µM*	x
COc1ccc(-c2nc(NC(=O)c3cc(C(C)(C)C)nn3C)sc2C)cc1	x	x	5.62µM*	18.1%
CCOC(=O)c1cccn1C1C(=O)N(C)c2c(F)cccc21 (configuration not stated)	21.3	x	x	x
Cc1noc(C)c1C(=O)N1CCC1(C)C(=O)NS(=O)(=O)c1ccccc1Cl (configuration not stated)	-5.2	x	x	x
N=c1c2c(n(Cc3ccccc3)c3c1CCC3)CCC2	-96.5*	0.415µM*	u	0.131µM*
CC(C)S(=O)(=O)c1csc(NC(=O)Nc2cccc([N+](=O)[O-])c2)c1Cl	6.0	u	25.1µM*	u
CC1=CC2=NC(=O)/C(=C\c3cc(C)n(-c4ccccc4F)c3C)C(=N)N2O1	5.4	10.4µM*	u	u
O=C(NC(=S)Nc1ccc2c(c1)OCO2)c1ccc(Cl)cc1	62.9	239.0%	17.0%	89.9%
C(=C/c1ccccc1)/CN1CCN(C(c2ccccc2)c2ccccc2)CC1	x	u	x	7.21µM*
CCN(CC)P(=O)(NC(=O)c1cccn1C)N(CC)CC	1.9	-1.3%	14.4%	u
SMILES	HCMV antiviral	Pf growth 48h	HCV inhibitor	Pf growth 96h
CCCCn1c(NC(=O)c2ccco2)c(C(=O)OCC)c2nc3ccccc3nc21	-69.0*	u	-15.1%	u
COCC(=O)Nc1nc(-c2ccc(C)cc2)c(C)s1	18.1	50.6%	-3.8%	-103.2%
CCN1C(N(C)CCc2c[nH]c3ccccc23)=N[C@@H](c2cccc(C(F)(F)F)c2)C(C(=O)OC)=C1C	x	x	25.1µM*	x
CCC(c1nnnn1-c1c(C)cccc1C)N1CCN(C/C=C/c2ccccc2)CC1 (configuration not stated)	-67.7*	x	x	x
CC(=O)c1ccc(OCC(O)CN2CCC(C)CC2)cc1 (configuration not stated)	2.8	x	6.4%	u
Cn1c(-c2ccc(S(=O)(=O)N3CCCC3)cc2)csc1=Nc1ccc(Cl)c(Cl)c1	-61.9*	x	x	x
CC(C)(C)C(=O)Nc1ccc2nc(SCCOc3ccccc3Cl)sc2c1	-38.7	x	x	x
Cc1ccccc1C(=O)Nc1cc(-c2cc(C(C)(C)C)oc2C)nn1C	-62.8*	-16.7%	u	u
COC(=O)C1=C(c2cc3ccccc3o2)C[C@@H]2CC[C@H]1N2C(=O)N1CCCCC1	-17.0	x	u	x
O=C(NCc1cccnc1)c1nc(-c2ccc(C(F)(F)F)cc2)no1	-60.5*	-4.4%[5.75 µM]	u	11.4%
Cc1ccc(CCNC(=O)CCCn2c(=O)c3ccccc3n(Cc3ccccc3C#N)c2=O)cc1	-6.2	x	x	x
O=C(c1ccc(-c2nnc(Nc3ccccc3)c3ccccc23)cc1)N1C[C@H]2C[C@H](C1)c1cccc(=O)n1C2	-34.1	13.1µM*	5.5%	3.7µM*
O=C(Nc1ccc([N+](=O)[O-])cn1)c1cc(-c2cccc(Br)c2)nc2ccccc12	41.5	3.7µM*	-3.6%	-1.6%
O=C(CCC(=O)OCC(=O)c1ccc(Br)cc1)NC1CCCCC1	-18.1	-7.3%	15.2%	x
CCOC(=O)c1c(NC(=O)Cc2ccccc2)sc2c1CCN(C)C2	-20.3	-21.4%	u	-0.1%
COc1cccc(-c2cc(C(=O)Nc3ccc([N+](=O)[O-])cn3)c3ccccc3n2)c1	48.4	u	8.1%	-6.1%
COc1cc(C(=O)OCc2cc(=O)n3ccsc3n2)cc(OC)c1OC	-0.5	x	x	x
COc1cc(CN2CC(=O)N(c3cccc(Cl)c3C)C2=S)cc(OC)c1OC	-63.1*	2.62µM*	-19.7%	-0.3%
CCN(CC)c1ccc(C(=O)NNC(=O)c2cccn2C)cc1	26.1	55.8%	7.08µM*	101.2%
C(=N\Nc1ccc2ccccc2n1)/c1ccc2c(c1)OCCO2	-89.7*	4.0%	2.5%	178.1%
CCOc1ccc(C(=O)Nc2ccc3nn(-c4ccc(OC)c(Cl)c4)nc3c2)cc1	-3.5	x	x	x
CCOC(=O)c1c(NC(C)=O)c2c3c(sc2n1Cc1nc(-c2ccccc2OCC)oc1C)CCCC3	-0.9	x	x	x
CCCN1C(=O)c2ccccc2NC1c1cc(OC)c(OC)c(OC)c1 (configuration not stated)	22.9	u	14.8%	2.8%
CCc1nn(CC(=O)N(C)Cc2ccccc2)c(=O)c2cc3sccc3n12	2.7	x	x	x
